Inconclusive results are not listed. Where a call stands in place of a potency, no number is given. The source made the active and inactive calls. Unless noted, calls come from the whole dose curve; as a rule, active = well fitted curve in the direction sought with a large enough effect; inconclusive = small, poorly fitted or top-dose-only effect, or another doubt; inactive = no such curve, though single readings can be large; an effect the other way counts as inactive or inconclusive.
Tests used:
[1] = molecular target: ATP-dependent 6-phosphofructokinase (Trypanosoma brucei brucei) (UniProt O15648); assay: qHTS Assay to Find Inhibitors of T. brucei phosphofructokinase: hit validation (AID 492961);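 note: luminescence reports ADP formed as PFK phosphorylates fructose-6-phosphate with ATP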
Chain of ATP-dependent 6-phosphofructokinase (Trypanosoma brucei brucei) (O15648 whole entry, looked up): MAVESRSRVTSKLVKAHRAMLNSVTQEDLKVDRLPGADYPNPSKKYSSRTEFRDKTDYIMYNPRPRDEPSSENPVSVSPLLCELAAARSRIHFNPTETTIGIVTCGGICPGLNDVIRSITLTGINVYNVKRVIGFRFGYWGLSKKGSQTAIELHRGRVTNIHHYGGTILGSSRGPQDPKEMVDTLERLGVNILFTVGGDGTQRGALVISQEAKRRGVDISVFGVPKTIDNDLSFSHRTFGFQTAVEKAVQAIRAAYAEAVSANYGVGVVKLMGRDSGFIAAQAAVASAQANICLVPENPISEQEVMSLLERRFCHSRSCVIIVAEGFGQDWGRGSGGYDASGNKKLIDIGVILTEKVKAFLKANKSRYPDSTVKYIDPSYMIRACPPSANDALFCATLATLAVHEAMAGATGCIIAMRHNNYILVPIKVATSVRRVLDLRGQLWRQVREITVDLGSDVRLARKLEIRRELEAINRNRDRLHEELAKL
Outline: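 In this biochemical qHTS validation, titrated compounds were tested against 1.25 nM PFK with 0.1 mM ATP and 0.5 mM F6P. Percent activity came from controls lacking or containing enzyme.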

[2] = Cell Viability - LYMP1-002 - Assay at 24 hr (AID 993)
Outline: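 Human lymphoblastoid LYMP1-002 cells, 2500/well in complete medium, were treated with compounds for 24 h at 37 C; intracellular ATP was read by CellTiter-Glo luminescence. AC50 values came from Hill-equation fits of qHTS concentration-response data.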

[3] = qHTS Assay for Identification of Small Molecule Inducers of Hypoxia Response (AID 2120; active = well fitted curve in the direction sought with a large enough effect in the signal ratio, with a control signal flat, not every such curve was filed as active; the % refers to the signal ratio)
Outline: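 HRE-beta-lactamase reporter in CellSensor HRE-bla ME-180 cells, 2500 cells/well in Opti-MEM with 0.5% dialyzed FBS; compounds tested as titration series, 17 h at 37 degrees C. CCF4 substrate 2.5 h at room temperature; AC50 from 460/530 nm ratio.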

[4] = molecular target: Estrogen receptor (Homo sapiens) (UniProt P03372); assay: qHTS assay for small molecule antagonists of estrogen receptor alpha signaling (AID 588513; active = well fitted curve in the direction sought with a large enough effect in the signal ratio, with a control signal flat, not every such curve was filed as active; the % refers to the signal ratio)
Chain of Estrogen receptor (Homo sapiens) (P03372 whole entry, looked up): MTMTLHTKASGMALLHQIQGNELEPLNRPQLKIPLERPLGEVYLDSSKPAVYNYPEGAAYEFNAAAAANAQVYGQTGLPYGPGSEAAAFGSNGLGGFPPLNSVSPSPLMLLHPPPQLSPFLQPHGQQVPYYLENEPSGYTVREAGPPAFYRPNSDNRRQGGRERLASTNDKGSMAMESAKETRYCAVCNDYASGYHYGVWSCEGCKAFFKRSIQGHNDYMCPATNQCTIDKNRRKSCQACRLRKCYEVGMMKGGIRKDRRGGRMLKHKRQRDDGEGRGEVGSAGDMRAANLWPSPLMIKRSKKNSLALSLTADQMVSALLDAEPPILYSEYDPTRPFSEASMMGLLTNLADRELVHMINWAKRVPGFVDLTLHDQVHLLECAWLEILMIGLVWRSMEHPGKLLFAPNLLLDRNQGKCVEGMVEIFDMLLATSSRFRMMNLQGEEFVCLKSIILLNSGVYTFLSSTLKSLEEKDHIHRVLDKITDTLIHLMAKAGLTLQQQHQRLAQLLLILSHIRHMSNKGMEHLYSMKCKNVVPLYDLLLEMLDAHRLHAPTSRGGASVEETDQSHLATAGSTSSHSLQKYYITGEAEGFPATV
Outline: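 ER-alpha-UAS-bla GripTite HEK 293 cells in 2% charcoal/dextran-treated FBS medium; compounds titrated (1:2, duplicate), then stimulated with 0.5 nM 17-beta-estradiol for 18 h at 37C. CCF4 beta-lactamase fluorescence; Hill-fit IC50 and efficacy.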

[5] = molecular target: Glucocorticoid receptor (Homo sapiens) (UniProt P04150); assay: qHTS assay for small molecule agonists of glucocorticoid receptor signaling (AID 588532; active = well fitted curve in the direction sought with a large enough effect in the signal ratio, with a control signal flat; the % refers to the signal ratio); conditions: HeLa MMTV-bla, beta-lactamase ratio, agonist, 18 h; stronger effect = higher value; percent of dexamethasone control, DMSO zero
Chain of Glucocorticoid receptor (Homo sapiens) (P04150 whole entry, looked up): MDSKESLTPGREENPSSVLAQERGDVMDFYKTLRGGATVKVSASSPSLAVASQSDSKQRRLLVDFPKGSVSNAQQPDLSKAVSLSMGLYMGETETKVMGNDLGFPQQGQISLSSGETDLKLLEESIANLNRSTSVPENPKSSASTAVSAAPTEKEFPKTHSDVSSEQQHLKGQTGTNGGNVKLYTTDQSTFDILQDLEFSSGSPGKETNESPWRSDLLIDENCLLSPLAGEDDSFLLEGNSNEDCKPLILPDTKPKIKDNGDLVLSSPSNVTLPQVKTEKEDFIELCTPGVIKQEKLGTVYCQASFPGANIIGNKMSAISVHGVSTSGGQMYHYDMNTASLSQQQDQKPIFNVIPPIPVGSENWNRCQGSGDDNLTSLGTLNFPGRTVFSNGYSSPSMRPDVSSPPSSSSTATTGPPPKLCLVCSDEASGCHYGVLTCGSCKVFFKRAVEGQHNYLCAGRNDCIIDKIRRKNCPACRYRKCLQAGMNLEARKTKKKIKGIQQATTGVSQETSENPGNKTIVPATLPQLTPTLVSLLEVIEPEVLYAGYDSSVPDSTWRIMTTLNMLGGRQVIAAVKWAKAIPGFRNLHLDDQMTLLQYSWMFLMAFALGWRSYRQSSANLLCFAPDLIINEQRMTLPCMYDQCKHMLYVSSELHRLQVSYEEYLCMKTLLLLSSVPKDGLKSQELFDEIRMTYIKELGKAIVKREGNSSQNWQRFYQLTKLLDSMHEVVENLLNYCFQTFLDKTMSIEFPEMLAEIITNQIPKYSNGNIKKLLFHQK
Outline: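 Quantitative HTS using CellSensor MMTV-bla HeLa cells in charcoal/dextran-treated serum; compounds tested up to 92 uM. After 18 h at 37 C, CCF4 dye reported reporter induction.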

[6] = molecular target: Glucocorticoid receptor (Homo sapiens) (UniProt P04150); assay: qHTS assay for small molecule antagonists of glucocorticoid receptor signaling (AID 588533; active = well fitted inhibition curve with a large enough effect in the signal ratio, with a control signal flat, not every such curve was filed as active; the % refers to the signal ratio;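 note: cells stimulated with 2 nM dexamethasone as agonist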)
Outline: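 Antagonist-mode qHTS: compound titrations added to GRE-bla HeLa cells, then dexamethasone 2 nM final; 18 h, 37 C. CCF4 FRET fluorescence normalized to dexamethasone and DMSO; IC50 from Hill fit.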

[7] = qHTS assay for small molecule antagonists of peroxisome proliferator-activated receptor delta signaling (AID 588535; active = well fitted inhibition curve with a large enough effect in the signal ratio, with a control signal flat, not every such curve was filed as active; the % refers to the signal ratio;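 for max response: cells co-treated with a PPAR-delta agonist as stimulator during compound exposure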); conditions: HEK293T PPARd-UAS-bla, beta-lactamase FRET ratio, 18 h; 460 nm channel
Outline: (§1)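 Cell-based beta-lactamase assay in antagonist mode: 4000 HEK293T PPAR-delta-UAS-bla cells per well, 5 hr preincubation then 18 hr compound incubation at 37 C. IC50 obtained by Hill equation fitting.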

[8] = molecular target: Peroxisome proliferator-activated receptor delta (Homo sapiens) (UniProt Q03181); assay: as above
Outline: as §1

[9] = molecular target: Peroxisome proliferator-activated receptor gamma (Homo sapiens) (UniProt P37231); assay: qHTS assay for small molecule agonists of peroxisome proliferator-activated receptor gamma signaling (AID 588536; active = well fitted curve in the direction sought with a large enough effect in the signal ratio, with a control signal flat, not every such curve was filed as active; the % refers to the signal ratio)
Chain of Peroxisome proliferator-activated receptor gamma (Homo sapiens) (P37231 whole entry, looked up): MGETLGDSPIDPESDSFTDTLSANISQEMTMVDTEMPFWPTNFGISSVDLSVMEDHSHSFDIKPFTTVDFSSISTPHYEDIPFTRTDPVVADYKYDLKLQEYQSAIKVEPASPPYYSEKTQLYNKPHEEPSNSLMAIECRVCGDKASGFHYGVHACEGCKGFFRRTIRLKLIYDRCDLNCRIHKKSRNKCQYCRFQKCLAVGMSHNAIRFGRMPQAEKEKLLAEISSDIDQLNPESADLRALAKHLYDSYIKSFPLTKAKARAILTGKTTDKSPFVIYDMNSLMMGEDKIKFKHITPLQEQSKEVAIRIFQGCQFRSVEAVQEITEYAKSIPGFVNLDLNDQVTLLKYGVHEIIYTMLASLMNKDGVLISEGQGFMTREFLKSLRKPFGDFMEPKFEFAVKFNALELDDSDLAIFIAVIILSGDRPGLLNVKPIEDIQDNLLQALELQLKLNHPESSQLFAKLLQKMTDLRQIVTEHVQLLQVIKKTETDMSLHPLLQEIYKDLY
Outline: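 Test agents, titrated, stimulated HEK293 UAS-bla cells overnight (16 h, 37 C). Substrate CCF4 was then added for two hours at room temperature before fluorescence reading.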

[10] = molecular target: Vitamin D3 receptor (Homo sapiens) (UniProt P11473); assay: qHTS assay for small molecule antagonists of vitamin D receptor signaling (AID 588541; calls by dose curve;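 note: receptor activated by calcitriol during compound treatment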)
Chain of Vitamin D3 receptor (Homo sapiens) (P11473 whole entry, looked up): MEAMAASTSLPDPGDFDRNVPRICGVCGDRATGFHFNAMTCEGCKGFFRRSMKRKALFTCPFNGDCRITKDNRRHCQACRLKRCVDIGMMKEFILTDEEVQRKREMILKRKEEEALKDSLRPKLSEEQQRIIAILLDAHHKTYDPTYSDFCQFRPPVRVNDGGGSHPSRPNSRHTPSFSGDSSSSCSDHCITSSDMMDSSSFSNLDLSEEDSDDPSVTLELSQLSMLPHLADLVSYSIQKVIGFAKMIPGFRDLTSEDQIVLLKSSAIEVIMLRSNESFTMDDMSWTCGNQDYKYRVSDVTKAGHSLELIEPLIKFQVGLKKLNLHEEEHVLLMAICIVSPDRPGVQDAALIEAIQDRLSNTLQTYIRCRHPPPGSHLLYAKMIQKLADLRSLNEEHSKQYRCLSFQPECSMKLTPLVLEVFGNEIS
Outline: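 Antagonist-mode beta-lactamase reporter assay: HEK293T VDR-UAS-bla cells were exposed to titrated compound alongside 1-alpha,25-dihydroxyvitamin D3 at 3 nM final for 16 h. Values were normalized to the 50 nM agonist control and DMSO basal, with IC50 and efficacy from Hill equation fits.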

[11] = molecular target: Vitamin D3 receptor (Homo sapiens) (UniProt P11473); assay: qHTS assay for small molecule agonists of vitamin D receptor signaling (AID 588543; calls by dose curve)
Outline: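 VDR-UAS-bla HEK293T cells, 2000/well, 2% charcoal-stripped FBS; compound titration 16 h at 37 C; CCF4 beta-lactamase ratio read. Normalized to 50 nM 1-alpha,25-dihydroxyvitamin D3 (100%) and DMSO; Hill fit gives EC50, efficacy.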

[12] = qHTS assay for small molecule agonists of retinoid X receptor alpha signaling (AID 588544); conditions: HEK293T RXRa-UAS-bla, beta-lactamase reporter, 18 h; 530 nm emission
[13] = Cell Viability - LYMP1-002 - Assay at 40 hr (AID 994); note: nearly all actives have a fitted effect of over 60% in size
Outline: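 Human lymphoblastoid cells, 2500/well in complete medium, were preincubated 5 hr at 37 C, then exposed to compounds for 40 hr at 37 C. Intracellular ATP was read by CellTiter-Glo luminescence after 30 min at room temperature; AC50 from Hill-equation fits.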

[14] = molecular target: Estrogen receptor (Homo sapiens) (UniProt P03372); assay: qHTS assay for small molecule agonists of estrogen receptor alpha signaling (AID 588514; calls by dose curve; note: nearly all actives have a fitted effect of over 70% in size)
Outline: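 ER-alpha-UAS-bla GripTite HEK 293 cells in medium with 2% charcoal/dextran-treated FBS were treated with compound titrations at 37 C for 18 hrs; beta-lactamase reporter read by CCF4 fluorescence after 2 hrs at RT.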

[15] = molecular target: Androgen receptor (Homo sapiens) (UniProt P10275); assay: qHTS assay for small molecule antagonists of androgen receptor signaling (AID 588516; active = well fitted curve in the direction sought with a large enough effect in the signal ratio, with a control signal flat, not every such curve was filed as active; the % refers to the signal ratio; note: potency is the fitted concentration of half-maximal effect)
Chain of Androgen receptor (Homo sapiens) (P10275 whole entry, looked up): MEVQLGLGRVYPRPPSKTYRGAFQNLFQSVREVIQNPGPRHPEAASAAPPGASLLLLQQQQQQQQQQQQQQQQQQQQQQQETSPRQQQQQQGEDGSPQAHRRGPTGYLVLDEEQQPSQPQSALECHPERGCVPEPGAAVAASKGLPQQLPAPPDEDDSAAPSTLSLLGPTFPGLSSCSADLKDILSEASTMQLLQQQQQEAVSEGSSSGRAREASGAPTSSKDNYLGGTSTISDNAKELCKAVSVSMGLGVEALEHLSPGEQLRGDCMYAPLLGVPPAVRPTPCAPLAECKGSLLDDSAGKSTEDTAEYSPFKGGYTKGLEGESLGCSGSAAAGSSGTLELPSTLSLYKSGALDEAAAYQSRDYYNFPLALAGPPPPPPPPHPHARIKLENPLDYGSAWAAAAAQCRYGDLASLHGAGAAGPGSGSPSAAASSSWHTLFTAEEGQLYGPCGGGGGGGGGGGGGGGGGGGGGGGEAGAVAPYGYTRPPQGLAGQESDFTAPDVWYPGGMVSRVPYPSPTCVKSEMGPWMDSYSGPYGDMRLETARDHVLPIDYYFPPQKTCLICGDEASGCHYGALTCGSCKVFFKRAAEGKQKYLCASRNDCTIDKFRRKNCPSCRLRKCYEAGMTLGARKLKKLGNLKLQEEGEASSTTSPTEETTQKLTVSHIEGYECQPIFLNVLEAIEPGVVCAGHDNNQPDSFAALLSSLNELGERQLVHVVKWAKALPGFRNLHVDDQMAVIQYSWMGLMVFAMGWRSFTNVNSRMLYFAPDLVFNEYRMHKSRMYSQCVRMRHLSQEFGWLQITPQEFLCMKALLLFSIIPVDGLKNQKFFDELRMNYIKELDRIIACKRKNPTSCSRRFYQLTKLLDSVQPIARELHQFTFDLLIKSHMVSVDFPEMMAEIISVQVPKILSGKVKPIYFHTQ
Outline: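 AR-UAS-bla GripTite HEK 293 cells (2000/well) treated with compound titrations plus 10 nM R1881 for 16 h at 37C. Beta-lactamase read by CCF4 FRET (460/530 nm); IC50 from Hill fits, normalized to R1881 and DMSO control wells.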

[16] = molecular target: alpha-glucosidase (Oryza sativa, rice) (UniProt Q653V4); assay: Counterscreen for Glucocerebrosidase Inhibitors: qHTS Assay for Rice alpha-Glucosidase at pH 5.0 (AID 997)
Outline: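 Rice alpha-glucosidase (4 nM final) with 400 uM 4-methylumbelliferyl-alpha-D-glucopyranoside in citrate buffer pH 5.0, 20 min at room temperature, stopped at pH 10; fluorescence 365/440 nm, compounds 0.7 nM–77 uM, AC50 from Hill fits.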

[17] = molecular target: Ubiquitin carboxyl-terminal hydrolase 1 (Homo sapiens) (UniProt O94782); assay: Inhibitors of USP1/UAF1: Pilot qHTS (AID 504865);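 note: rhodamine fluorescence freed from ubiquitin-rhodamine substrate followed over time; top concentration of the series differs between compounds; nearly all actives have a fitted effect of over 35% in size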
Chain of Ubiquitin carboxyl-terminal hydrolase 1 (Homo sapiens) (O94782 whole entry, looked up): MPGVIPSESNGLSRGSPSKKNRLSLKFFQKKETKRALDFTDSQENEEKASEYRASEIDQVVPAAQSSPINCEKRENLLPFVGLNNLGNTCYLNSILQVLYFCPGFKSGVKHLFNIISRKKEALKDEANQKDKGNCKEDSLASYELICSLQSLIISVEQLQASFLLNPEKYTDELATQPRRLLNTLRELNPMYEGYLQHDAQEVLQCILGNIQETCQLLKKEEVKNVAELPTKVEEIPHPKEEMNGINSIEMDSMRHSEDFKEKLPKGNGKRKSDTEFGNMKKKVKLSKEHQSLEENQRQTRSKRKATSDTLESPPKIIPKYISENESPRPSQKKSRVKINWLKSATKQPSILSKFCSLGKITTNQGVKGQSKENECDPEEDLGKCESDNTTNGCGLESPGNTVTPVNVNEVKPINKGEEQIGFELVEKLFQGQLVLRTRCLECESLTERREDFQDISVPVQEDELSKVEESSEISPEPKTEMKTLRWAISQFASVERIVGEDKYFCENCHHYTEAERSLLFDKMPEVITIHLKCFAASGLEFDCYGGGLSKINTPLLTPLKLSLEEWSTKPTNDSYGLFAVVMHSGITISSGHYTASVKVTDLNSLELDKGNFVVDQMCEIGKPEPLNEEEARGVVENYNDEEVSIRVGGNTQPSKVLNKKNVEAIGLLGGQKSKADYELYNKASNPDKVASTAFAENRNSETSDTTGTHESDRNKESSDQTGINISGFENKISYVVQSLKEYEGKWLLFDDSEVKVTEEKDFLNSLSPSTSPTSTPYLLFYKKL
Outline: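 USP1/UAF1 complex at 1 nM preincubated 15 min at room temperature with compound, then Ub-Rho substrate added at 150 nM final. Fluorescence (480/540 nm) read kinetically in 50 mM HEPES pH 7.8, 0.5 mM EDTA, 1 mM TCEP, 0.1 mg/ml BSA, 0.01% Tween-20.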

[18] = molecular target: DNA dC->dU-editing enzyme APOBEC-3G (Homo sapiens) (UniProt Q9HC16); assay: qHTS for inhibitors of Vif-A3G interactions: Validation (AID 588379)
Chain of DNA dC->dU-editing enzyme APOBEC-3G (Homo sapiens) (Q9HC16 whole entry, looked up): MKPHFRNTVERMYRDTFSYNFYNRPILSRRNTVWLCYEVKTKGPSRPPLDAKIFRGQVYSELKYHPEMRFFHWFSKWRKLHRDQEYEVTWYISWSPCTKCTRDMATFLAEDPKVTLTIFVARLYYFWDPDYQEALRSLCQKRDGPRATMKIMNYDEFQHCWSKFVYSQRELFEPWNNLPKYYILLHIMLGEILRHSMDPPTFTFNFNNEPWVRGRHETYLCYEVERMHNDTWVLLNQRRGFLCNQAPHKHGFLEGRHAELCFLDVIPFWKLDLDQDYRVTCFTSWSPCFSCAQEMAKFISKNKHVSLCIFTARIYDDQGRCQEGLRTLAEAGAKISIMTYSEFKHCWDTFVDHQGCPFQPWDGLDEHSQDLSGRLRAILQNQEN
Outline: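 HeLa cells stably expressing Vif and A3G-eYFP, 700 cells/well, incubated overnight at 37 deg C, then exposed to compound overnight at 37 deg C. Inhibition of Vif-mediated degradation read as increased yellow fluorescence (Ex 488/Em 500-530) by laser-scanning cytometry.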

[19] = molecular target: Androgen receptor (Homo sapiens) (UniProt P10275); assay: qHTS assay for small molecule agonists of androgen receptor signaling (AID 588515; active = well fitted curve in the direction sought with a large enough effect in the signal ratio, with a control signal flat; the % refers to the signal ratio); conditions: AR-UAS-bla HEK293, beta-lactamase ratio, agonist 16 h; stronger effect = higher value
Outline: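 EC50 and efficacy came from Hill fits of titrations (up to 92 uM) normalized to 30 nM R1881 as 100% and DMSO as 0%. Compound exposure was 16 h at 37 C on AR-UAS-bla HEK293 cells, with a 405/460/530 nm CCF4 fluorescence read.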

[20] = qHTS Assay for Lipid Storage Modulators (AID 1519; calls by dose curve); conditions: Drosophila S3 cells, BODIPY lipid droplet/cell ratio, laser cytometry, cells loaded with oleic acid
Outline: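 Cells seeded at 5,000 per well were treated with compounds over a concentration series and loaded with oleic acid (400 uM, as added). Lipid droplet fluorescence (488 nm excitation, 500-530 nm channel) was read by laser-scanning cytometry and normalized to 20 uM Triacsin C.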

[21] = measured here: cell count channel max response
[22] = measured here: lipid channel max response

CC[C@]1(O)CC2CN(CCc3c([nH]c4ccccc34)[C@@](C(=O)OC)(c3cc4c(cc3OC)N(C)[C@H]3[C@@](O)(C(=O)OC)[C@H](OC(C)=O)[C@]5(CC)C=CCN6CC[C@]43[C@@H]65)C2)C1 (stereo not given in full)
outcome [1]: inactive

Nc1ccccc1N
outcome [2]: inactive | outcome [3]: inactive | outcome [4]: inactive | activation [5]: 10.6% (inactive) | outcome [6]: inactive | max response [7]: -23.4% | outcome [8]: inactive | outcome [9]: inactive | outcome [10]: inactive | outcome [11]: inactive | max response [12]: 12.1%

Cc1ccc(N)cc1O
outcome [2]: inactive | outcome [13]: inactive | outcome [3]: inactive | outcome [14]: inactive | Potency [15]: inactive | activation [5]: 0.383% (inactive) | outcome [6]: inactive | max response [7]: -0.329% | outcome [8]: inactive | outcome [9]: inactive | outcome [10]: inactive | outcome [11]: inactive | max response [12]: 6.75%

CC(=O)O[C@H]1C(=O)[C@@]2(C)[C@H]([C@H](OC(=O)c3ccccc3)[C@]3(O)C[C@H](OC(=O)[C@H](O)[C@@H](NC(=O)c4ccccc4)c4ccccc4)C(C)=C1C3(C)C)[C@]1(OC(C)=O)CO[C@@H]1C[C@@H]2O
outcome [16]: inactive | outcome [1]: inactive | outcome [17]: inactive | outcome [18]: inactive | outcome [14]: inactive | activation [19]: -6.87% (inactive) | Potency [15]: 50.1 nM (active) | outcome [11]: inactive | max response [12]: -13.7%

COc1ccc2c(OC)c3ccoc3nc2c1OC
activity change, negative = inhibition ([20]; at 25.7 µM (top of the series)): -9.25% (inactive) | max response [20, 21]: 0.385% | max response [20, 22]: -6.85% | outcome [17]: inactive | outcome [18]: inactive

COc1ccc(C[C@H](N)C(=O)N[C@@H]2[C@H](O)[C@H](n3cnc4c(N(C)C)ncnc43)O[C@@H]2CO)cc1
outcome [17]: inactive

CC(=O)c1cc2c(cc1O)OC(C)(C)C=C2
activity change, negative = inhibition ([20]; at 57.5 µM (top of the series)): 18.6% (inactive) | max response [20, 21]: -14.4% | max response [20, 22]: 0.328% | outcome [17]: inactive

CC(C)C(N)C(=O)OCCOCn1cnc2c(=O)[nH]c(N)nc21 (stereo not given)
activity change, negative = inhibition ([20]; at 57.5 µM (top of the series)): 7.31% (inactive) | max response [20, 21]: 9.47% | max response [20, 22]: 21.7% | outcome [17]: inactive

Nc1nc2c(ncn2[C@@H]2O[C@H](CO)[C@@H](O)[C@H]2O)c(=O)[nH]1
activity change, negative = inhibition ([20]; at 57.5 µM (top of the series)): -2.55% (inactive) | max response [20, 21]: -11.6% | max response [20, 22]: -14.4% | outcome [17]: inactive | outcome [18]: inactive

CC(=O)O[C@@H]1CC(C)=C2[C@H]1[C@H](C)CC[C@H]2/C=C(\C)C(=O)O
outcome [2]: inactive | outcome [13]: inactive | outcome [3]: inactive | outcome [4]: inactive | outcome [14]: inactive | activation [19]: -3.27% (inactive) | activation [5]: 9.44% (inactive) | outcome [6]: inactive | outcome [9]: inactive | outcome [10]: inactive | outcome [11]: inactive | max response [12]: 12.6%

From PubChem BioAssay (NCATS)
